Assay results published in PubChem BioAssay AID1851 (National Center for Advancing Translational Sciences (NCATS), 2009).
Screen size: about 16,000 compounds; about 5,100 (32%) were called active. Another 25% or so got no clear call; they are omitted. Calls come from the whole dose curve; as a rule, active = well fitted curve in the direction sought with a large enough effect; inconclusive = small, poorly fitted or top-dose-only effect, or effect the other way; inactive = no such curve, though single readings can be large or run the other way. Some of the results follow.

Target: Cytochrome P450 3A4 (Homo sapiens) (UniProt P08684)
Assay: Cytochrome panel assay with activity outcomes
Conditions: recombinant CYP, pro-luciferin dealkylation, luminescence, p450-cyp3a4; series mostly up to 57.1 µM; activity, negative = inhibition: at the top concentration
% is set by controls: 0 for no effect and ±100 for the full control effect.

Chain of Cytochrome P450 3A4 (Homo sapiens) (P08684 whole entry, looked up): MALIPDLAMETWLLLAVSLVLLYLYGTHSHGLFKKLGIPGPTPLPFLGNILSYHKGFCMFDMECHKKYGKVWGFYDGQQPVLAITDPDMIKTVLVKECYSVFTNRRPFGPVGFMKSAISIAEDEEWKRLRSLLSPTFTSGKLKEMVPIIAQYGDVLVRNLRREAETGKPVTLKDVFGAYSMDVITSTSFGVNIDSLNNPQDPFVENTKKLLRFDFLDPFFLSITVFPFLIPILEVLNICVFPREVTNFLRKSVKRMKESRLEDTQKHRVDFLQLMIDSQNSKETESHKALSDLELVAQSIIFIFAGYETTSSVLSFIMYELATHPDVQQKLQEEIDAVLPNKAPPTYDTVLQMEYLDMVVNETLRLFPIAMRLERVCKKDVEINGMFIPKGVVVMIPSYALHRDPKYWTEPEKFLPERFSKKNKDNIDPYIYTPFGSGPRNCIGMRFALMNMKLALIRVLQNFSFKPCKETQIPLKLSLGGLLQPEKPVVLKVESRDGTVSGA

Structure (SMILES) | AC50 | activity, negative = inhibition
O=C(NCc1ccccc1)C(c1ccc(F)cc1)N(Cc1ccco1)C(=O)c1ccccn1 (stereo unspecified) | 2.24 µM (active) | 
Cc1cn(CC[C@H](N)C(=O)O)c(=O)[nH]c1=O |  | -9% [at 11.4 µM] (inactive)
Cc1ccc(C(=O)c2cn(-c3ccc(F)c(Cl)c3)nn2)cc1 |  | -1.47% (inactive)
COC(=O)[C@@]1(Cc2ccc(F)cc2)[C@H]2c3cc(C(=O)N(C)C)n(Cc4c(CO)[nH]cc(C)c4=O)c3C[C@H]2CN1C(=O)c1ccccc1 | 1.58 µM (active) | 
O=C(O)/C=C/C(=O)Nc1ccccc1-c1ccccc1 |  | 19% (inactive)
C/C(=C\C(=O)c1ccc(Br)cc1)NCc1ccc2c(c1)OCO2 | 2.51 µM (active) | 
CN=c1nc(-c2ccccc2)n(-c2ccccc2)s1 | 31.6 µM (active) | 
N#Cc1cccc(NC(=O)N2CCCC3(CCN(C(=O)c4cccc(F)c4)CC3)C2)c1 | 15.8 µM (active) | 
Cc1ccc(S(=O)(=O)N[C@H]2COC(=O)C/C=C\[C@@H](C)[C@H](NS(=O)(=O)c3ccc(C)cc3)COC(=O)[C@H](C)NC(=O)C/C=C\[C@H]2C)cc1 |  | -35.2% [at 11.4 µM] (inactive)
Cc1nnc(N(C)C(=O)c2ccccn2)s1 |  | -5.58% (inactive)
O=C(NC(=S)Nc1ccc2c(c1)OCO2)c1ccccc1 | 0.631 µM (active) | 
Cc1n[nH]c(=S)n1/N=C/c1ccccc1OCc1ccc(Cl)cc1 | 1.26 µM (active) | 
CCCn1cnc2c1c(=O)n(CCCCC(C)=O)c(=O)n2C |  | -14.5% (inactive)
CCOC(=O)C1=C(C)NC2(O)c3ccccc3C(=O)C12O (stereo unspecified) |  | 8.09% (inactive)
CCC(C)NC(=O)Cn1cnc2sc(C)cc2c1=O (stereo unspecified) |  | -19.8% (inactive)
CN(C)CCN(c1ccccn1)c1ccccn1 |  | -13.9% [at 11.4 µM] (inactive)
Cc1cc(C)cc(-n2nnnc2SCC(=O)Nc2nc(-c3ccc(F)cc3)cs2)c1 | 1.58 µM (active) | 
Cc1cccc(CNc2ccnc(-c3cccnc3)n2)c1 | 0.501 µM (active) | 
Cc1cccc(CNc2ncncc2-c2ccccc2C(F)(F)F)c1 | 0.0794 µM (active) | 
CCOc1ccc(NC(=S)N(Cc2ccc(Cl)cc2)Cc2ccco2)cc1 | 3.55 µM (active) | 
Cc1cccc(NCCNc2cccc(C)c2)c1 | 25.1 µM (active) | 
CC(C)NC(=O)c1ccc(-c2cccc(C(F)(F)F)c2)o1 |  | 2.51% (inactive)
COc1ccc(C(=O)NC(C)c2cc(OC)c(OC)cc2Br)cc1 (stereo unspecified) | 0.501 µM (active) | 

Structure (SMILES) | AC50 | activity, negative = inhibition
CCN(CC)C(=O)C1CC(=O)N(c2ccc(OC)cc2)C1c1ccc(OC)cc1 (stereo unspecified) |  | -28.4% [at 2.29 µM] (inactive)
CC(C)(CCc1nc2ccccc2[nH]1)C(=O)O |  | -1.06% [at 11.4 µM] (inactive)
COc1ccc(C(=O)NNC(=S)NC(=O)c2ccco2)cc1 |  | 9.96% [at 2.29 µM] (inactive)
COc1ccc(-c2coc3cc(OC)cc(O)c3c2=O)cc1 |  | -21.8% (inactive)
CCOC(=O)Nc1ccc2c(c1)OCO2 | 14.1 µM (active) | 
O=C(O)NCC1CCCCC1 (tested in a mixture with another compound) |  | -26.5% [at 11.4 µM] (inactive)
CC(C)(C)c1ccc(OC(=O)Nc2ccc(O)c(C(=O)O)c2)cc1 |  | -11.3% [at 11.4 µM] (inactive)
Cc1noc(NS(=O)(=O)c2ccc(N/C=C\C(=O)c3ccc4c(c3)OCO4)cc2)c1C | 14.1 µM (active) | 
Cc1nn(C)c(C(=O)NNC(=S)Nc2ccc(Cl)cc2)c1[N+](=O)[O-] |  | -8.67% [at 2.29 µM] (inactive)
CCCCCCCCN1C(=O)N(C)C(N(O)C(=O)NC)C1(C)C (stereo unspecified) | 6.31 µM (active) | 
COc1ccc(C(=O)NCCCN2CCOCC2)cc1OC |  | -3.95% (inactive)
CN(C)C(CNC(=O)NC1CCCCC1)c1cccnc1 (stereo unspecified) | 15.8 µM (active) | 
COC(=O)c1cc(Br)c(=O)n(CCN2CCCC2)c1 |  | 8.19% [at 2.29 µM] (inactive)
Nc1nc(N)[n+]([O-])c(N)c1NCO |  | -2.59% [at 11.4 µM] (inactive)
CS(=O)(=O)N1CCC[C@@]2(CCN(c3ccccc3)C2)C1 | 12.6 µM (active) | 
CCc1nc(N[C@H](C(=O)O)C(C)CC)c2oc3ccccc3c2n1 (stereo partly specified) |  | -3.57% (inactive)
Cc1cc2c(cc1C)NC(c1nc3ccccc3[nH]1)C1=C(CC(C)(C)CC1=O)N2 (stereo unspecified) | 12.6 µM (active) | 
CO[C@H]1[C@@H](OC(N)=O)[C@H](O)[C@@H](Oc2ccc3c(O)c(NC(=O)c4ccc(O)c(CC=C(C)C)c4)c(=O)oc3c2C)OC1(C)C |  | -7.19% [at 25.6 µM] (inactive)
Cn1c(C(=O)Nc2ccccc2)cc2sccc21 | 25.1 µM (active) | 
CCCCCCCCCCCCC/C=C\[C@@H](O)[C@@H](N)CO |  | -9.6% (inactive)
Brc1ccc2cccnc2c1 |  | 25.9% (inactive)
CCc1c2c(nc3cccc(OC)c13)OC(CC)C2 (stereo unspecified) |  | -7.79% (inactive)
O=C1[C@H]2[C@H]3[C@H](O)[C@H](O)C/C(=N/OCc4ccccc4)[C@@H]3CC[C@@H]2C(=O)N1C[C@@H]1CCCO1 |  | -20.3% [at 11.4 µM] (inactive)

Structure (SMILES) | AC50 | activity, negative = inhibition
CN[C@@H]1[C@H](O[C@H]2[C@@H](O[C@@H]3[C@@H](O)[C@@H](O)[C@@H](N=C(N)N)[C@@H](O)[C@@H]3N=C(N)N)O[C@@H](C)[C@]2(O)CO)O[C@H](CO)[C@@H](O)[C@@H]1O |  | -18.2% [at 25.6 µM] (inactive)
COc1ccc(C2C(C(=O)c3ccco3)=C(O)C(=O)N2Cc2cccnc2)cc1OC (stereo unspecified) |  | -18.7% (inactive)
Cn1cnc([N+](=O)[O-])c1SCC(=O)O |  | -11.5% [at 11.4 µM] (inactive)
CCN1C(=O)[C@H]2[C@H]3[C@H](O)[C@H](O)C/C(=N/OC[C@@H](O)COCc4ccco4)[C@H]3CC[C@@H]2C1=O |  | -17.6% [at 11.4 µM] (inactive)
C[C@@H](C(=O)Nc1ccc2ccccc2c1)[C@H]1C[C@]1(C)[C@H](NC(=O)OCc1ccccc1)c1ccccc1 | 2.51 µM (active) | 
C=CCn1c(SCc2ccc3c(c2)OCO3)nc2scc(-c3ccco3)c2c1=O | 2.82 µM (active) | 
Cc1cc(=O)oc(C)c1C(=O)NCc1ccccc1 |  | 0.149% [at 2.29 µM] (inactive)
CN(C)c1ncc2nc(-c3ccc(F)cc3)c(=O)n(C[C@H]3CCCO3)c2n1 |  | -4.69% (inactive)
COc1ccc(S(=O)(=O)N(CC(=O)NCC2CCCO2)c2ccc(F)cc2)cc1OC (stereo unspecified) | 8.91 µM (active) | 
O=Nc1c(O)n(Cc2ccc(Cl)c(Cl)c2)c2ccccc12 | 14.1 µM (active) | 
CCOC(=O)CCN1C(=O)[C@H]2[C@H]3[C@H](O)[C@H](O)C/C(=N/OC[C@@H](O)COCc4ccco4)[C@H]3CC[C@@H]2C1=O |  | -22.6% [at 11.4 µM] (inactive)
CCOC(=O)N/N=C1/C[C@@H](O)[C@@H](O)[C@@H]2[C@@H]3C(=O)N(Cc4ccc5c(c4)OCO5)C(=O)[C@H]3CC[C@@H]12 | 3.98 µM (active) | 
COC(=O)N1CCC2(CCCN(c3ccccn3)C2)CC1 |  | -21.1% (inactive)
CC1=N/C(=C\c2ccc([N+](=O)[O-])cc2)C(=O)N1c1ccc(Br)c(C)c1 | 2.82 µM (active) | 
CO[C@@H]1COC(=O)[C@H]2CCCN2C(=O)C/C=C\[C@@H](C)[C@H](OC)COC(=O)[C@H]2CCCN2C(=O)C/C=C\[C@H]1C |  | -3.39% [at 11.4 µM] (inactive)
CN(CC(=O)Nc1ccc(F)c(F)c1)S(=O)(=O)c1cccc2nsnc12 | 5.01 µM (active) | 
COC(=O)c1c(C)[nH]c(C)c1C(=O)c1ccccc1Cc1ccccc1 | 1 µM (active) | 
COc1ncc2nc(C)c(=O)n(CCC#N)c2n1 |  | -17.2% (inactive)
Cc1snc(SCC(=O)N/N=C(\N)COc2cccc(C(F)(F)F)c2)c1C#N | 3.16 µM (active) | 
Cc1c(/N=C/c2ccco2)n(Cc2ccccc2)c2ccccc12 | 7.08 µM (active) | 
Cc1c(Cl)c(S(N)(=O)=O)cc(S(N)(=O)=O)c1NC(=O)c1ccc(Cl)cc1 |  | 3.55% [at 11.4 µM] (inactive)
CCC1=C(C)CN(C(=O)NCCc2ccc(S(=O)(=O)NC(=O)NC3CCC(C)CC3)cc2)C1=O (stereo unspecified) |  | -25.9% [at 25.6 µM] (inactive)
O=C(NCc1cn(-c2ccccc2)nc1-c1ccccc1)c1cc([N+](=O)[O-])cc([N+](=O)[O-])c1 | 2.51 µM (active) | 

Structure (SMILES) | AC50 | activity, negative = inhibition
COc1ccc(CCNC(=O)C2CCN(S(=O)(=O)c3cccc4nsnc34)CC2)cc1OC | 3.98 µM (active) | 
CCC(C)NC(=O)NC(=O)N(C1CCCCC1)S(C)(=O)=O (stereo unspecified) |  | 4.9% (inactive)
NCCSC[C@H](N)C(=O)O |  | -7.49% [at 11.4 µM] (inactive)
COc1ccc(CNc2ncncc2-c2ccc3c(c2)OCO3)c(OC)c1 | 0.126 µM (active) | 
CC(=O)N=c1sc(S(N)(=O)=O)nn1C |  | -10.1% [at 25.6 µM] (inactive)
COc1ccc(-c2ccc(/C=C3\C(=O)N(c4ccccc4)N=C3c3ccccc3)o2)c([N+](=O)[O-])c1 | 2 µM (active) | 
CCCn1c(=O)c2[nH]c(C3CCCC3)nc2n(CCC)c1=O |  | -26.8% (inactive)
C/C(=N\NC(N)=O)c1ccc(Cl)cc1 |  | -0.483% [at 11.4 µM] (inactive)
Cc1noc(C)c1-c1ccc2ncnc(NCc3cccnc3)c2c1 | 2.51 µM (active) | 
Nc1ccc(-c2nc3c(Cl)c(N)ccc3[nH]2)cc1 | 1 µM (active) | 
CC(C)(O)c1cn(-c2nonc2N)nn1 |  | -2.62% (inactive)
O=C(O)c1cccc(SSc2cccc(C(=O)O)c2)c1 |  | -11.9% [at 11.4 µM] (inactive)
S=C(NCc1ccco1)N1CCN(Cc2ccco2)CC1 |  | -5.09% [at 2.29 µM] (inactive)
Cc1nn(C)c(C)c1CNC(=O)c1cnn2c1NC(c1ccccc1)CC2C(F)(F)F (stereo unspecified) | 12.6 µM (active) | 
O=C1c2cccc3c(Nc4ccccc4Cl)c([N+](=O)[O-])cc(c23)C(=O)N1CCO | 14.1 µM (active) | 
COC(=O)[C@@H]1CC[C@H](C)[C@@H](c2ccc(C)cc2)N1C(=O)c1ccc(/C=N\OCC[C@@H]2C=C[C@H](OC(C)=O)[C@H](COC(C)=O)O2)cc1 |  | -18.2% [at 11.4 µM] (inactive)
Cn1c(=O)c2cc(S(=O)(=O)NCCC(=O)NCCc3ccc(Cl)cc3)ccc2n(C)c1=O | 12.6 µM (active) | 
NCCSCCc1ccccc1 |  | -8.42% [at 11.4 µM] (inactive)
COc1ccc(N2CCN(S(=O)(=O)c3ccc4c(c3)CCCC4)CC2)c([N+](=O)[O-])c1 | 4.47 µM (active) | 
Cc1cc(N)n(-c2ccccc2)n1 |  | -14.7% (inactive)
Cc1ccc(NC(=O)C2CCN(S(C)(=O)=O)CC2)cc1 |  | 0.664% [at 2.29 µM] (inactive)
N[C@@H](C(=O)O)c1ccc(C(=O)O)c(O)c1 |  | -10.3% (inactive)
